Assay outcomes as filed in PubChem.
Hits are enriched below; roughly 2.5% of the tested compounds scored in any of these assays.
Casp7 inh – qHTS Assay for Allosteric/Competitive Inhibitors of Caspase-7; actives 0.02% (n = 75,000); Potency, µM (doses to about 57.5 µM), hits mostly inhibitors; P55210; recombinant caspase-7, Ac-DEVD-AFC fluorescence rate; active = well fitted inhibition curve with a large enough effect in the main read-out, with a control signal flat, not every such curve was filed as active; inconclusive = small, poorly fitted or top-dose-only effect, or a change in a side signal
p53ts 39C kill – qHTS Screen for Compounds that Selectively Target Cancer Cells with p53 Mutations: Cytotoxicity of p53ts Cells at the Nonpermissive Temperature. H1299-p53A138V viability at 39C, ATP luminescence, 24 h. Potency, µM (titrated, usually from 46.1 µM), actives largely listed as cytotoxic. actives 1.5% (n = 130,000). AID 902, 2007; note: nearly all actives have a fitted effect of over 55% in size
p53ts 32C kill – qHTS Screen for Compounds that Selectively Target Cancer Cells with p53 Mutations: Cytotoxicity of p53ts Cells at the Permissive Temperature; H1299-p53A138V at 32C, ATP luminescence viability, 24 h; Potency, µM (series often up to 46.1 µM), most hits filed as cytotoxic; actives 0.93% (n = 130,000); AID 924, 2007; note: nearly all actives have a fitted effect of over 55% in size
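H1299-p53 A138V cells (temperature-sensitive p53) exposed 24 h to up to 46 uM compound at 32C, where p53 is wild-type in conformation. Viability read as ATP luminescence and normalised to DMSO and 100 uM tamoxifen. AC50 fitted with the Hill equation.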
IkB sig inh – IkB Signaling; ABC-DLBCL IkBa-CBG/CBR dual luciferase ratio, 4 h; response scale: scaled: untreated 0%, proteasome inhibitor 100%; Potency, µM (series often up to 57.1 µM); actives 0.04% (n = 110,000); active = well fitted curve in the direction sought with a large enough effect in the signal ratio, not every such curve was filed as active; inconclusive = small, poorly fitted or top-dose-only effect, or a change in a side signal; the % refers to the signal ratio;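 note: the direction sought is a rising ratio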
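Curves were fitted separately to fusion (green), unfused (red) and ratio luminescence, then classed by r2, magnitude and activity. Cells: OCI-Ly3, 4 h compound plus doxycycline at 37C; 10 uM MG-132 defined full response.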
Caspase-1 inhib – qHTS Assay for Allosteric/Competitive Inhibitors of Caspase-1 | P29466 | Potency, µM (doses to about 57.5 µM), actives largely listed as inhibitors | AID 900, 2007 | Caspase-1 enzyme, Ac-WEHD-AFC fluorogenic rate | actives 0.03% (n = 75,000)
FLuc inh – qHTS Assay for Inhibitors of Firefly Luciferase; Luciferin 4-monooxygenase (Photinus pyralis), P08659; purified firefly luciferase, luminescence, 8 min; Potency, µM (titrated, usually from 57.1 µM), usual class: inhibitors; actives 2.2% (n = 72,000); note: nearly all actives have a fitted effect of over 40% in size
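Titration-based qHTS; buffer 50 mM imidazole pH 7.2, 50 mM KCl, 7 mM MgCl2, 10 uM ATP, 0.01% Tween 20, 0.05% BSA; luciferase/luciferin detector mix added after compound; 8 min, ambient; luminescence.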
Hits are given with their value; . = inactive; ? = inconclusive; / = no result given; [ ] = remark or other dose. Unless noted, calls come from the whole dose curve; as a rule, active = well fitted curve in the direction sought with a large enough effect; inconclusive = small, poorly fitted or top-dose-only effect, or another doubt; inactive = no such curve, though single readings can be large; an effect the other way counts as inactive or inconclusive.

SMILES	Casp7 inh	p53ts 39C kill	p53ts 32C kill	IkB sig inh	Caspase-1 inhib	FLuc inh
CCN(CC)CCCN1C(=O)c2oc3ccccc3c(=O)c2C1c1cccnc1 (configuration not stated)	.	.	.	.	.	.
COc1ccc(CNC(=O)c2cnc3ccc(C)cn3c2=O)cc1	/	.	.	.	/	/
Cc1nc(SCC(=O)N(C)Cc2ccco2)c2c(C)c(C)sc2n1	.	.	.	?	.	.
Oc1cccc(C(Nc2ccccn2)c2ccc3cccnc3c2O)c1Cl (configuration not stated)	/	7.9µM	.	?	/	/
COc1ccc(-c2cc(C(F)(F)F)nc(SCCC(=O)Nc3ccccc3F)n2)cc1	/	.	.	.	/	/
O=C(Nc1nsc(-c2ccccc2)n1)c1cccs1	.	5µM	4µM	?	.	5µM
Cc1cc(F)ccc1NC(=O)CCS(=O)(=O)c1ccc2c(c1)CC(C)N2C(=O)C1CC1 (configuration not stated)	/	.	.	.	/	/
CC(C)n1cnc2cc(NCc3nc4ccccc4n3C)ccc21	.	?	?	.	.	13µM
CCOc1nc(-c2ccc(OC)cc2)ccc1-c1noc(C)n1	.	.	.	.	.	.
O=[N+]([O-])c1cccc2c[nH]nc12	.	.	.	.	.	.
Cc1cc2ncc(-c3ccc(Cl)cc3)c(N)n2n1	.	?	?	.	.	13µM
O=C(Nc1nc2ccccc2[nH]1)c1ccc(F)cc1	.	2µM	3.2µM	?	.	3.2µM
O=C(COC(=O)c1ccco1)Nc1ccc2c(c1)OCCO2	.	.	.	.	.	10µM
CCCCN(C)CCCNC(=O)c1cc(-c2ccc(Br)s2)nc2ccccc12	/	13µM	.	.	/	/
C(=N\n1cnnc1)/c1cn(-c2cccs2)nc1-c1ccccc1	.	.	?	.	.	25.1µM
CCCC(=O)N1CCN(c2ccc(NC(=O)c3cc4ccccc4o3)cc2Cl)CC1	.	16µM	?	?	.	.
N#Cc1cccc(NC(=O)c2cc3c(s2)-c2ccc(Cl)cc2SC3)c1	/	10µM	?	.	/	/
Cc1c(C(=O)Nc2nc3ccccc3[nH]2)cccc1[N+](=O)[O-]	/	.	/	/	/	/
O=C(c1cc2ccc3cccnc3c2[nH]1)N1CCCCC1	/	0.63µM	1.6µM	?	/	/
COc1cc(OC)c(NC(=O)CCCn2nc(C)c3sc4ccccc4c3c2=O)cc1Cl	/	13µM	.	.	/	/
CN(Cc1ccccc1)C(=O)CSc1c2c(nc3ccc(Cl)cc13)CCCC2	/	?	22.4µM	?	/	/
CCC(=O)Nc1cccc(-c2nc3ccccc3c(=O)o2)c1	.	10µM	13µM	?	.	?
C/C(=C\C(=O)c1ccc(C)cc1)Nc1cccc(O)c1	.	.	?	?	.	5µM
O=C(Nc1ccc2c(c1)OCO2)Nc1cnccn1	.	.	.	.	.	.
CCOC(=O)C1=C(C)N=C2SC(CC)C(=O)N2C1c1ccc(OC(C)=O)c(OCC)c1 (configuration not stated)	.	.	.	.	.	.
SMILES	Casp7 inh	p53ts 39C kill	p53ts 32C kill	IkB sig inh	Caspase-1 inhib	FLuc inh
C=CCc1ccccc1OCCSc1nc(-c2ccc(C(C)(C)C)cc2)nc2cc(=O)[nH]n12	/	10µM	?	.	/	/
COc1cccc(C(=O)N2c3ncnn3C3(CCCCC3)[C@@H]3CCCC[C@@H]32)c1	/	.	.	?	/	/
CCCCCCn1c(CN2CCC(C)CC2)nc2c1c(=O)n(C)c(=O)n2C	.	.	.	.	.	.
CCc1cccc(NC(=O)c2oc3ccc4c(c3c2C)C(=O)CC(C)(C)O4)c1	/	6.3µM	?	.	/	/
Cn1c(/C=N/c2nc3ccccc3[nH]2)nc2ccccc21	.	?	.	?	.	.
CCCOC(=O)Nc1ccc(N2CCCCC2)cc1	.	16µM	13µM	.	.	13µM
COc1ccc(-c2noc(-c3cccc(Cl)c3)n2)cc1OC	.	.	.	.	.	.
COc1cccc(CNC(=O)c2ccc3c(c2)nc2n3CCOC2)c1	/	.	.	.	/	/
CCCC(=O)O[C@]1(C(=O)CCl)[C@@H](C)C[C@H]2[C@@H]3CCC4=CC(=O)C=C[C@]4(C)[C@@]3(F)C(=O)C[C@@]21C	/	/	/	/	/	.
Clc1ccc(-n2ncc3c(NCC4CCCO4)ncnc32)cc1 (configuration not stated)	.	?	?	.	.	5µM
O=C(Nc1nccs1)C1CCN(S(=O)(=O)c2ccc3c(c2)OCCCO3)CC1	.	.	.	?	.	.
CCCCCCn1c(CN2CCN(CCO)CC2)nc2c1c(=O)n(C)c(=O)n2C	.	3.16µM	2.51µM	.	.	.
COC(=O)Cc1c(C)nc2nc(-c3cccnc3)[nH]n2c1=O	.	.	.	.	.	.
CCC(=O)CC(NC(=O)OC)c1ccccc1 (configuration not stated)	.[11.5 µM]	.[9.22 µM]	.[9.22 µM]	/	.[11.5 µM]	/
O=C(Nc1nnc(Cc2ccccc2)s1)c1cccs1	.	.	.	?	.	.
Cc1ccc2nc(NC(=O)CSc3ncc(C(=O)Nc4ccccc4)c(=O)n3C)sc2c1	/	.	.	?	/	/
O=C(NCc1ccncc1)c1ccc(Br)cc1	.	.	.	.	.	.
CCCCC(=O)Nc1c(C(=O)N2CCN(c3ccccc3)CC2)oc2ccccc12	/	16µM	.	?	/	/
CC(C)c1ccc(NC(=O)CN2C(=O)COc3ccc(S(=O)(=O)Nc4ccccc4)cc32)cc1	/	.	.	.	/	/
Cc1c(-c2ccc(O)cc2)nn(-c2ccc(O)cc2)c1-c1ccc(OCCN2CCCCC2)cc1	.	32µM	?	?	.	.
COc1ccc(NC2=Nc3ccccc3CC2)cc1	.	.	.	?	.	20µM
CC(=Nc1ccc(O)cc1)c1sc2ccccc2c1O	.	?	?	?	?	7.9µM
CC(C)c1ccc(NS(=O)(=O)c2ccc3nc(-c4ccccc4)[nH]c3c2)cc1	/	20µM	?	?	/	/
Cc1ccc2[nH]c3c(=O)n(CC(=O)NCc4ccco4)ncc3c2c1	/	.	.	.	/	/
COc1ccc(-c2noc(-c3ccccc3Cl)n2)cc1OC	.	?	.	.	.	16µM
Cc1ccc(N2CC(c3nnc(Cc4ccc(F)cc4Cl)o3)CC2=O)cc1 (configuration not stated)	/	.	.	.	/	/
